Our source for the inhibition values is ChEMBL document CHEMBL1961873, “Compounds: GSK PKIS; Assays: Nanosyn kinase panel” (2012).

In test [1] the target is 5'-AMP-activated protein kinase catalytic subunit alpha-2 (Homo sapiens) (UniProt P54646). To be noted: at 1 µM.
The target of test [2] is T1, NUAK family SNF1-like kinase 1 (Homo sapiens) (UniProt O60285).
T1 sequence (whole entry): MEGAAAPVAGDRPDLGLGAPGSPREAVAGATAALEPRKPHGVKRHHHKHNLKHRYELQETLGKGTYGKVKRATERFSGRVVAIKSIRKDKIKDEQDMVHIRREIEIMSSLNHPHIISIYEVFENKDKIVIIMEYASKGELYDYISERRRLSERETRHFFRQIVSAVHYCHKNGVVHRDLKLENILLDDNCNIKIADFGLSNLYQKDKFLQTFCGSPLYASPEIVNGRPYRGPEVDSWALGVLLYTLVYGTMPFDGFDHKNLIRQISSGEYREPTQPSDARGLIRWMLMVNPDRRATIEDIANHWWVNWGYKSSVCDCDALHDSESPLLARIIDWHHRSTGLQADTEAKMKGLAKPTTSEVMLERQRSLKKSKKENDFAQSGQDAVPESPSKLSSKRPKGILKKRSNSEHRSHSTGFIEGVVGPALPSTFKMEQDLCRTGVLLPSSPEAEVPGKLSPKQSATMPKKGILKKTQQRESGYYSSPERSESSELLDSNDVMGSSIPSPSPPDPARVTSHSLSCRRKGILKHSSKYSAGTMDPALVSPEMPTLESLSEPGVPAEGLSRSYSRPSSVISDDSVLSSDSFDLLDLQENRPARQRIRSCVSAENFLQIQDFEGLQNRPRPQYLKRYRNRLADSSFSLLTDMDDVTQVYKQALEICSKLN
To be noted: at 0.1 µM.

The target of test [3] is T1, NUAK family SNF1-like kinase 1 (Homo sapiens). To be noted: at 1 µM.
Test [4] deals with T2, Serine/threonine-protein kinase BRSK1 (Homo sapiens) (UniProt Q8TDC3).
T2 sequence (whole entry): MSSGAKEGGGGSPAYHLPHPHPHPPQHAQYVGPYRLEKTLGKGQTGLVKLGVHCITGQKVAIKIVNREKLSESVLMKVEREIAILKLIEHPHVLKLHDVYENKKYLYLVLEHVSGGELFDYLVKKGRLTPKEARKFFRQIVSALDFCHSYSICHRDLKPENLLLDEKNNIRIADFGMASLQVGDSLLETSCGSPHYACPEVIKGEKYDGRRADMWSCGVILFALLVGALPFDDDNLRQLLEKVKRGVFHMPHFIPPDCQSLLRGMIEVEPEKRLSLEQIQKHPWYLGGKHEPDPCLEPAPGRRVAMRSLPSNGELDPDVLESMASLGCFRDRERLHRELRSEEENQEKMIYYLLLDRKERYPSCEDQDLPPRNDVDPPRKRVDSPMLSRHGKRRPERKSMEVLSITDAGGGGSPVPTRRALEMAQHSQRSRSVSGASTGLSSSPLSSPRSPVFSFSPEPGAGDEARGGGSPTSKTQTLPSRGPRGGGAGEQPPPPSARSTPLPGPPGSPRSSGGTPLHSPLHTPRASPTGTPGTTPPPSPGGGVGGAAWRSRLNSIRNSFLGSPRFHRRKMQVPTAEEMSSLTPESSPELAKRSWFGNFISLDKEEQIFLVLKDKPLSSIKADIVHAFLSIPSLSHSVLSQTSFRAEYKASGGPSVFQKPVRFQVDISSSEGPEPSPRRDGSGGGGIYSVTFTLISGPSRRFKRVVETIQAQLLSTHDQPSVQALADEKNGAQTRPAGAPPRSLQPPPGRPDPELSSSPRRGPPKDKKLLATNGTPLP
To be noted: at 0.1 µM.

Test [5] concerns the target T2, Serine/threonine-protein kinase BRSK1 (Homo sapiens). To be noted: at 1 µM.
Test [6] has as its target T3, Serine/threonine-protein kinase BRSK2 (Homo sapiens) (UniProt Q8IWQ3).
T3 sequence (whole entry): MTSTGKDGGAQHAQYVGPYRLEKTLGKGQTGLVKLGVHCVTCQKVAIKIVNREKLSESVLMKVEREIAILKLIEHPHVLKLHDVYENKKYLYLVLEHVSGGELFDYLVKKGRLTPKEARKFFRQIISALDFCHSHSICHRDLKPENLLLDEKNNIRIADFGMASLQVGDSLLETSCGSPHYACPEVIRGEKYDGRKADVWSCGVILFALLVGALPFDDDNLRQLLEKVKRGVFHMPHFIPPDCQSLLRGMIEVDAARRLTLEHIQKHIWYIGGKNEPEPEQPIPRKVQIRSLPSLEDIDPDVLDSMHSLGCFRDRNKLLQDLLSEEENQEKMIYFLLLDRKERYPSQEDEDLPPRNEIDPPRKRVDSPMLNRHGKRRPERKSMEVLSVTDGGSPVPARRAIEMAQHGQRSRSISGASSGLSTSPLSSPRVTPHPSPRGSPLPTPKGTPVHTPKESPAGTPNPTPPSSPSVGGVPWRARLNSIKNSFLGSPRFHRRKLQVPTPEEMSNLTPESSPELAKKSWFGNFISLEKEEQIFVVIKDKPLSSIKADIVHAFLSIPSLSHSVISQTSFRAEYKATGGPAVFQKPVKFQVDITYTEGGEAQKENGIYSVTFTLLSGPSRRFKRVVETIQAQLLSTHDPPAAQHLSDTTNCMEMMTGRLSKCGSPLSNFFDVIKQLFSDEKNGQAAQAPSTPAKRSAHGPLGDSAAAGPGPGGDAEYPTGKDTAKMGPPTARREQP
To be noted: at 0.1 µM.

The target in test [7] is T3, Serine/threonine-protein kinase BRSK2 (Homo sapiens). To be noted: at 1 µM.
In test [8] the target is Calcium/calmodulin-dependent protein kinase type 1D (Homo sapiens) (UniProt Q8IU85). To be noted: at 0.1 µM.
Calcium/calmodulin-dependent protein kinase type 1D (Homo sapiens), sequence (Q8IU85 whole entry, looked up): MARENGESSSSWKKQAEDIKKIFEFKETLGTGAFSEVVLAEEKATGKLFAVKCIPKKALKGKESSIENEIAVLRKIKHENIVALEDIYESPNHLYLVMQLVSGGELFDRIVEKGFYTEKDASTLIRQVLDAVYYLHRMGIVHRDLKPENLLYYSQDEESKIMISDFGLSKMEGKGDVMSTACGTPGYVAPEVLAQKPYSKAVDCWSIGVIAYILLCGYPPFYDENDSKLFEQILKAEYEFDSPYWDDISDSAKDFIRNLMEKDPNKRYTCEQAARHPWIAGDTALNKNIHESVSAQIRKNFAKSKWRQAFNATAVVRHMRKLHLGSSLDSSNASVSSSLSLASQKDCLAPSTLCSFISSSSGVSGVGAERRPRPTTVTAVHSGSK
For test [9] the target is unchanged. To be noted: at 1 µM.
In test [10] the target is Calcium/calmodulin-dependent protein kinase type II subunit alpha (Homo sapiens) (UniProt Q9UQM7). To be noted: at 0.1 µM.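 Also: reported values are averages (mean inhibition of CAMK2A).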
Calcium/calmodulin-dependent protein kinase type II subunit alpha (Homo sapiens), sequence (Q9UQM7 whole entry): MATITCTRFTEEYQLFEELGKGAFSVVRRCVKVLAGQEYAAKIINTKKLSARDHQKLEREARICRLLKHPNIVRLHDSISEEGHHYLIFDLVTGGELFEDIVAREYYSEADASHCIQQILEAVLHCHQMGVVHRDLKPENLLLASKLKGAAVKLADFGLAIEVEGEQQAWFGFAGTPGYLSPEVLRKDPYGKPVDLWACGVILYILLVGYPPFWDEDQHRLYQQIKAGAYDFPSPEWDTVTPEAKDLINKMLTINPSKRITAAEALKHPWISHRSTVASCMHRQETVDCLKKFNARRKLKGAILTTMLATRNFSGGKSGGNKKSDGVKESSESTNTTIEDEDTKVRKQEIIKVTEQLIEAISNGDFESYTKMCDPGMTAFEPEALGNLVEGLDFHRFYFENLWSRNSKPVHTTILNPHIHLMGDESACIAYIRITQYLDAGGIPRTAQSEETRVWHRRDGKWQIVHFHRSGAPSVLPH

5'-AMP-activated protein kinase catalytic subunit alpha-2 (Homo sapiens), sequence (P54646 whole entry, looked up): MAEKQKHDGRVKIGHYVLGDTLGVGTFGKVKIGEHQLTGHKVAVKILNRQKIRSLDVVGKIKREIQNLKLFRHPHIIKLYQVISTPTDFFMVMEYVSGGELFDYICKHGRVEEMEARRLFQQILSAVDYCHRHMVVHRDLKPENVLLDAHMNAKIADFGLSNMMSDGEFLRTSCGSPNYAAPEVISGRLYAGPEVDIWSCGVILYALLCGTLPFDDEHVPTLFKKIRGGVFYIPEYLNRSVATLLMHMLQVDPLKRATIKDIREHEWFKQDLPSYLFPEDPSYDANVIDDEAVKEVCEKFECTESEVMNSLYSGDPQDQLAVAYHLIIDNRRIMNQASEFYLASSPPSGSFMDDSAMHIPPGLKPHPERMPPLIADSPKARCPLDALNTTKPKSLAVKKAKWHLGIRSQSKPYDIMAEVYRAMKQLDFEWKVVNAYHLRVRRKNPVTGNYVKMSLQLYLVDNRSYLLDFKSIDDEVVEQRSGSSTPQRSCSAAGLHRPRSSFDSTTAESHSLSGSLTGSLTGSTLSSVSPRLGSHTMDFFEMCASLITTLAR

As a reminder, the inhibition is the drop in the measured response relative to a control, in per cent. As to `CS(=O)(=O)CCN(CC#N)Cc1ccc(-c2ccc3ncnc(Nc4ccc(OCc5cccc(F)c5)c(Cl)c4)c3c2)o1`, the inhibition in [1] is -0.61%; in [2], 0.1%; in test [3], 1.9%; in test [4] it was 0.56%; in test [5], -2.91%; in [6], 0.28%. The inhibition in [7] is 0.65%; in test [8], -1.29%; in test [9], -1.27%; in [10], -0.98%.
With `COc1ccc(-c2coc3ncnc(N)c23)cc1`, the inhibition in test [1] was 5.94%; in [2] it was 3.47%; in [3], 1.24%; in test [4] it was 3.33%; in test [5], 4.41%; in test [6] it was 2.46%. Moreover, the inhibition in [7] was determined as 4.44%; in test [8], 1.1%; in [9], 2.41%; in test [10], 3.92%.
With `CC1=C(C(=O)Nc2ccc3[nH]ncc3c2)C(c2ccc(F)cc2)NC(=O)N1` (stereo not given), the inhibition was determined as 5.96% in test [1]; 4.1% in test [2]; 11.3% in test [3]; 1.49% in [4]; 8.31% in [5]; 1.99% in test [6]. Also, the inhibition in test [7] was 15.5%; in test [8] it was 0.49%; in test [9], -0.14%; in test [10] it was -0.47%.
As to `Cn1cc(C=C2C(=O)Nc3cccnc32)c2ccccc21`, the inhibition was 8.64% in test [1]; 8.91% in [2]; 44.5% in test [3]; 4.71% in [4]; 12.3% in test [5]; 6.03% in [6]. For the same compound, the inhibition worked out at 12.3% in test [7], 0.99% in [8], 2.41% in test [9] and 1.58% in test [10].
With `O=C(Nc1n[nH]c2nc(-c3ccco3)c(Br)cc12)C1CC1`, the inhibition in test [1] is 5.5%; in test [2] it was -2.45%; in [3], 4.11%; in [4] it was 3%; in [5], 12.9%; in test [6] it was 3.32%. For the same compound, the inhibition in test [7] worked out at 11.5%; in test [8], 0.93%; in [9], 1.36%; in [10], 4.38%.
On to `CC(C)=Cc1cccc2c1/C(=N/Nc1ccc(S(N)(=O)=O)cc1)C(=O)N2`, for which the inhibition in test [1] was 40.2%; in test [2], 80.3%; in test [3], 87.3%; in test [4], 7.32%; in test [5], 45%; in [6], 14.6%. Besides, the inhibition was 58.2% in [7], 0.31% in test [8], 1.3% in [9] and 2.92% in [10].
For the compound `COc1ccc2cc(-c3c(-c4ccncc4)nc(-c4ccc([S+](C)[O-])cc4)n3C)ccc2c1` (stereo not given), the inhibition in [1] was 3.34%; in test [2] it was 1.01%; in [3], 2.13%; in [4], 1.67%; in test [5] it was 3.16%; in test [6], 1.67%. For the same compound, the inhibition is 0.66% in test [7], -0.09% in [8], 0.68% in [9] and 3.34% in test [10].
On to `CCn1c(-c2nonc2N)nc2c(C#CC(C)(C)O)nc(OC[C@@H](N)c3ccccc3)cc21`, for which the inhibition was 21.1% in test [1]; 28% in [2]; 94.5% in test [3]; 0.41% in test [4]; 4.9% in test [5]; 0.42% in [6]. For the same compound, the inhibition was 5% in test [7], 0.26% in test [8], 2.9% in test [9] and -2.45% in test [10].
On to `COc1cc2ncn(-c3cc(O[C@H](C)c4ccccc4Cl)c(C(N)=O)s3)c2cc1OC`, for which the inhibition came out at 8.68% in test [1]; 24% in [2]; 71.8% in [3]; 30.1% in test [4]; 64.9% in [5]; 42% in test [6]. Besides, the inhibition was found to be 69.2% in [7], 1.01% in [8], 2.31% in test [9] and 3.24% in test [10].
Take `Cc1cc(O)cc(C)c1/C=C/c1cncc(-c2nn[nH]n2)c1`: the inhibition in [1] stood at 4.51%; in [2], 3.07%; in test [3] it was 5.08%; in test [4], 3.46%; in [5] it was 19.2%; in [6], 2.49%. In addition, the inhibition is 13.2% in [7], 0.18% in test [8], -0.55% in test [9] and 6.31% in [10].
As for `COc1cc2c(cc1Nc1nc(N3CCc4ccccc43)c3cc[nH]c3n1)N(C(=O)CN(C)C)CC2`, the inhibition in [1] was 3.8%; in test [2], 4.37%; in test [3], -4.13%; in test [4], 2.17%; in [5] it was 0.61%; in test [6], 0.98%. Also, the inhibition came to 1.3% in test [7], 0.34% in [8], 2.58% in test [9] and 3.95% in test [10].
Turning to `NC(=O)c1ccc(-c2nc(-c3ccccn3)c(-c3ccc4c(c3)OCO4)[nH]2)cc1`, the inhibition in [1] was 2.23%; in test [2] it was 0.4%; in test [3], 1.15%; in test [4], -0.32%; in test [5] it was -0.03%; in test [6], 0.53%. Besides, the inhibition in [7] was found to be 1.06%; in test [8], 0.53%; in test [9] it was 0.23%; in test [10], 1.86%.
Turning to `Cc1nnc(-c2ccc(C)c(-c3ccc(C(=O)Nc4cccc(C#N)c4)cc3)c2)o1`, the inhibition in test [1] came out at 2.95%; in test [2], 2.98%; in test [3], 2.37%; in [4] it was 0.93%; in [5] it was 1.01%; in test [6], 2.39%. In addition, the inhibition in [7] was 4.23%; in [8], 0.65%; in test [9], 0.26%; in test [10] it was 1.97%.
For `NCc1ccc(-c2nc(-c3ccc(Cl)c(O)c3)c(-c3ccncc3)[nH]2)cc1`, the inhibition in test [1] is 3.06%; in test [2], 1.84%; in test [3], 3.79%; in [4], 0.1%; in test [5] it was 0.59%; in test [6], -0.21%. The inhibition in test [7] stood at 1.33%; in test [8] it was 0.15%; in [9] it was 0.23%; in test [10] it was 0.76%.
`O=C1NC(=O)C(c2ccccc2Cl)=C1Nc1cccc(O)c1`: the inhibition in test [1] amounted to 4.22%; in test [2] it was 0.82%; in [3] it was 12.4%; in [4], 1.18%; in test [5] it was 6.4%; in test [6], 1.63%. In addition, the inhibition in [7] came to 8.81%; in test [8], 1.44%; in test [9], 4.28%; in test [10], 3.22%.
In the case of `COC(=O)Nc1nc2cc(Oc3cccc(NC(=O)Nc4cc(C(F)(F)F)ccc4F)c3)ccc2[nH]1`, the inhibition was 3.68% in test [1]; 0.14% in test [2]; -3.14% in test [3]; 1.74% in [4]; 1.87% in [5]; 1.38% in [6]. Moreover, the inhibition in test [7] amounted to 2.1%; in test [8], 0.54%; in test [9] it was 4.96%; in test [10], 0.56%.
With `COc1cc2ncn(-c3cc(O[C@@H](C)c4ccccc4Cl)c(C(N)=O)s3)c2cc1OC`, the inhibition in test [1] was found to be 5.06%; in [2] it was 3.52%; in test [3] it was 22.4%; in [4], 8.66%; in test [5], 44%; in test [6], 19.4%. Besides, the inhibition in test [7] is 58.9%; in [8], 1.43%; in test [9] it was 1.53%; in test [10], 1.15%.
